Laboratory results reported in PubChem BioAssay (Tox21).
Results filed as inconclusive are left out. Calls of active or inactive are those of the source. The call rests on the fitted dose curve; in most records, active means well fitted activation curve with a large enough effect in the signal ratio in the repeat runs, with a control signal flat (not every such curve was filed as active); inconclusive means weak or mixed curves, or effect the other way; inactive means no such curve, though single readings can be large or run the other way; the % refers to the signal ratio.

Each compound was assayed against Androgen receptor (Homo sapiens) (UniProt P10275) (assay: qHTS assay to identify small molecule agonists of the androgen receptor (AR) signaling pathway (AID 743036)). Settings: HEK293 AR-UAS-bla GripTite, beta-lactamase FRET ratio, 16 h; series mostly up to 62.4 µM.
Sequence of Androgen receptor (Homo sapiens) (P10275 whole entry, looked up): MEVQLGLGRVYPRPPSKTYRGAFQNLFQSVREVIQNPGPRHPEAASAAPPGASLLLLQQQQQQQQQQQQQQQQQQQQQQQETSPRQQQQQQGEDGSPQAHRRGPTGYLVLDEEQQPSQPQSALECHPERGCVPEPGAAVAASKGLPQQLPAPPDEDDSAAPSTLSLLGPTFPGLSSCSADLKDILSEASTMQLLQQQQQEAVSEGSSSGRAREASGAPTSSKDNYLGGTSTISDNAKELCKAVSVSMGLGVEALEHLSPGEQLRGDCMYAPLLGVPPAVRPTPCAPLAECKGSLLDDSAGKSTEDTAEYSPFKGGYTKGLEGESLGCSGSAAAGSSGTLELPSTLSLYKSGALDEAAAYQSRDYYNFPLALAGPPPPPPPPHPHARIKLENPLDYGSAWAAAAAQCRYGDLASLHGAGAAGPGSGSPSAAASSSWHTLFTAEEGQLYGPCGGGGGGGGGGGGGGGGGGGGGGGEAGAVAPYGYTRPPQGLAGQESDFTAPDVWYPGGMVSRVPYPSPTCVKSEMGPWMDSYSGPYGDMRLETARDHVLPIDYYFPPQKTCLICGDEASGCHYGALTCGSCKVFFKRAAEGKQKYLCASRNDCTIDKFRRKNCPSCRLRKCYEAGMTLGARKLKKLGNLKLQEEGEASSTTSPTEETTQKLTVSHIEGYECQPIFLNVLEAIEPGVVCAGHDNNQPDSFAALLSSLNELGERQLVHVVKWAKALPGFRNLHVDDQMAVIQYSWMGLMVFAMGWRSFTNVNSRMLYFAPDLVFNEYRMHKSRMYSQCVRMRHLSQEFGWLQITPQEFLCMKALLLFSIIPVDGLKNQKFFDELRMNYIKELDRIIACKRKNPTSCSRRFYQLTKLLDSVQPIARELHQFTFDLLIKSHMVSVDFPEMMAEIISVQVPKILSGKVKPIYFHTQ
Source text: U.S. Tox21 Program National Center for Advancing Translational Sciences [NCATS] NIH Chemical Genomics Center [NCGC] U.S. Environmental Protection Agency [EPA] National Institutes of Environmental Health Sciences [NIEHS] National Toxicology Program [NTP] U.S. Food and Drug Administration [FDA] Tox21 Assay Overview: Androgen receptor (AR), a nuclear hormone receptor, plays a critical role in AR-dependent prostate cancer and other androgen related diseases. Endocrine disrupting chemicals (EDCs) and their interactions with steroid hormone receptors like AR may cause disruption of normal endocrine function as well as interfere with metabolic homeostasis, reproduction, developmental and behavioral functions. To identify the compounds that activate AR signaling, GeneBLAzer AR-UAS-bla-GripTite cell line (Invitrogen, Carlsbad, CA, USA) containing a beta-lactamase reporter gene under the control of an Upstream Activator Sequence (UAS) stably integrated into HEK293 cells was used to screen the Tox21 10K compound library.
Tox21 Assay Protocol Summary: AR-bla cells were dispensed at 2,000 cells/6 uL/well of assay medium into black wall/clear-bottom 1536-well plates using a Multidrop Combi (ThermoFisher Scientific, Waltham, MA) dispenser. After the assay plates were incubated at 37C and 5% CO2 for 4 h, 23 nL of compounds dissolved in DMSO, positive controls or DMSO only was transferred to the assay plate by a Pintool station (Kalypsys, San Diego, CA). The plates were incubated at 37C and 5% CO2 for 16 h. Then 1 uL of LiveBLAzerTM B/G FRET substrate was added using a Bioraptr Flying Reagent Dispenser (FRD) workstation (Beckman Coulter, Indianapolis, IN, USA). The plates were incubated at room temperature for 2 h, and fluorescence intensity was measured by an Envision plate reader (PerkinElmer, Shelton, CT).

Structure (SMILES)	outcome
CCN(CC)c1ccccc1	inactive
Cc1[nH]c(=O)n(C(C)(C)C)c(=O)c1Cl	inactive
c1ccc(-c2ccccc2)cc1	inactive
[N-]=[N+]=[N-]	inactive
CCCC1COC(Cn2cncn2)(c2ccc(Cl)cc2Cl)O1 (centres undefined)	inactive
c1cc2c3c(cccc3c1)CC2	inactive
O=c1ccc(=O)[nH][nH]1	inactive
C=C(C)CCl	inactive
CCCN(CCC)c1c([N+](=O)[O-])cc(C(F)(F)F)cc1[N+](=O)[O-]	inactive
CCNc1nc(NC(C)C)nc(SC)n1	inactive
O=c1[nH]c(=O)[nH]c(=O)[nH]1	inactive
COCCl	inactive
O=C(NC(=O)c1c(F)cccc1F)Nc1cc(Cl)c(OC(F)(F)C(F)C(F)(F)F)cc1Cl (centres undefined)	inactive
CCCCN(CC)C(=O)SCCC	inactive
